# A selection: hits, their analogues and other compounds. The true share with any hit is near 11%.
# IMPase inh = IMPase inhibition in cells | P97697 | CHO-M1 cells, IP1 accumulation, HTRF TR-FRET ratio | inhibition (IP1 accumulation), % at 46.1 µM | 120,000 tested, under 10 active | AID 901; active means well fitted curve in the direction sought with a large enough effect in the signal ratio, not every such curve was filed as active; inconclusive means small, poorly fitted or top-dose-only effect, or a change in a side signal; inactive means no such curve, though single readings can be large or run the other way; the % refers to the signal ratio;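 further: cells stimulated with carbachol in lithium chloride buffer; plate controls were DMSO basal wells for no effect and reference inhibitor wells for full effect; higher means more IMPase inhibition seen as more IP1 and lower FRET ratio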
# Target sequence (P97697 whole entry, looked up): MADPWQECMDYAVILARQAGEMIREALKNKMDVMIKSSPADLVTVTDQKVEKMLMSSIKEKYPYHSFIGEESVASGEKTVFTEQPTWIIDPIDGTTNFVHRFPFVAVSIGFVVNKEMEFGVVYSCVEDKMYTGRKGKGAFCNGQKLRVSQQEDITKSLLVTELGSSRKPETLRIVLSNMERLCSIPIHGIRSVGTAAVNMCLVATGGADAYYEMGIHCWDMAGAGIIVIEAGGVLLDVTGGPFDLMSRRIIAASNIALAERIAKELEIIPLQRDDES
#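 Elevated IP1 in lysates lowers TR-FRET signal (665/620 ratio and 620 channel reported). Cells were CHO-M1, given carbachol (50 uM as added) plus 50mM LiCl, pH 7.4, 30 min, 37C; compounds titrated up to 46 uM; AC50 by Hill equation.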
# ALDH1A1 block = blocks purified human ALDH1A1 activity; Purified ALDH1A1, NADH fluorescence, propionaldehyde substrate; Potency, µM (titrated, usually from 75.3 µM), for inactives: at the top dose activity, negative = inhibition, usual class: inhibitors; actives 7.3% (n = 220,000); AID 1030; P00352; active means well fitted inhibition curve with a large enough effect, not every such curve was filed as active; inconclusive means small, poorly fitted or top-dose-only effect, or another doubt; inactive means no such curve, though single readings can be large or run the other way;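 further: potency means the concentration at half of the fitted maximal effect; plate controls were no enzyme wells and a reference inhibitor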
# NPSR antag = blocks cAMP signaling of the human neuropeptide S receptor | Q6W5P4 | CHO-NPSR cells, cAMP TR-FRET, antagonist mode | Potency, µM (doses to about 38.3 µM), inactives show top-dose activity change, negative = inhibition, actives largely listed as inhibitors | actives 1% (n = 220,000) | AID 1461; further: potency means the concentration at half of the fitted maximal effect; nearly all actives have a fitted effect of over 50% in size
# PNC inhibitor = perinucleolar compartment assembly inhibition. PC3M PTB-GFP, PNC prevalence imaging, 16 h; active compounds read low. activity change (PNC), negative = inhibition, % at 10 µM. AID 2417. actives 3.1% (n = 140,000);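 active means readout at or below -70, meaning at least 70% loss of cells showing the perinucleolar compartment, a nuclear body marking cancer cells; inconclusive means readout between -30 and a set limit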;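 further: plate controls were DMSO wells for no effect and camptothecin positive control wells for full effect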
#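 Read-out is percentage of cells bearing a perinucleolar compartment, from automated 20x imaging of fixed, Hoechst-stained PC3M PTB-GFP cells. Cells were seeded 4 h, then exposed 16 h to compound (23 nl of library stock) in duplicate plates.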
# IMPase Li cell = IMPase inhibition in cells with lithium potentiation; actives 0.35% (n = 210,000); Potency, µM (highest dose often 59.4 µM), inactives show top-dose activity, negative = IMPase inhibition, usual class: inhibitors; CHO-M1 cells, IP1 TR-FRET (IP-One), carbachol + lithium;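 further: IP1 builds up when IMPase is blocked and the TR-FRET signal falls; potency means the concentration at half of the fitted maximal effect; plate controls were basal vehicle for no effect and high inhibitor control for full effect; nearly all actives have a fitted effect of over 50% in size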
#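 CHO-M1, 2000 cells/well, 16–30 h culture; cpd + low Li+, 30 min 37C; lysis with d2-IP1/Eu-anti-IP1 Ab, 10 min RT; TR-FRET 665/620 ratio and 620 channel; AC50 via Hill.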
# HPGD inh = blocks human HPGD enzyme activity; Potency, µM, without a hit: at the highest dose activity change, negative = inhibition, actives largely listed as inhibitors; actives 4.3% (n = 150,000); AID 894; purified HPGD, NADH fluorescence kinetic, PGE2 substrate; active means well fitted inhibition curve with a large enough effect, not every such curve was filed as active; inconclusive means small, poorly fitted or top-dose-only effect, or another doubt; inactive means no such curve, though single readings can be large or run the other way; further: potency means the concentration at half of the fitted maximal effect
# Target sequence (P15428 whole entry, looked up): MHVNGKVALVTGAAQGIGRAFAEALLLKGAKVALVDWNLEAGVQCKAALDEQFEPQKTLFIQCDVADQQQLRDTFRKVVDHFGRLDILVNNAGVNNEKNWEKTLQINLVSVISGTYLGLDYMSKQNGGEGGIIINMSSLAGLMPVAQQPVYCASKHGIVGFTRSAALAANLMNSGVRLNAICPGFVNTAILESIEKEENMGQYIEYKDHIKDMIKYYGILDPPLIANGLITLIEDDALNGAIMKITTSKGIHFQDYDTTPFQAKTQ
#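 NADH formation kinetics: reaction with 30 uM PGE2 and 1 mM NAD+ (final), 20 nM enzyme, Tris-HCl pH 8 with Tween 20, after 15 min compound preincubation at room temperature. Fluorescence change, last versus first of five reads.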
# The depositor's hits bear a star; ? = inconclusive; . = not tested or not shown; [ ] = dose if it differs, or a comment. Unless noted, the call rests on the fitted dose curve; in most records, active means well fitted curve in the direction sought with a large enough effect; inconclusive means small, poorly fitted or top-dose-only effect, or another doubt; inactive means no such curve, though single readings can be large; an effect the other way counts as inactive or inconclusive. Unless noted, on the % scale 0 is the no-effect control and ±100 the full control effect.
SMILES,IMPase inh,ALDH1A1 block,NPSR antag,PNC inhibitor,IMPase Li cell,HPGD inh
COC(=O)CC(CP(=O)(O)CN(C)C=O)C(=O)OC (centres undefined),.,.,-3.3%,.,.,.
O=C(Nc1ccccc1-c1nc2ccccc2[nH]1)c1ccc(S(=O)(=O)N2CCCCC2)cc1,-19.0,40.5%,?,25.4,-16.1%[38.3 µM],?
CN(C(=O)c1coc(=O)c2ccccc12)c1ccc(Br)cc1,.,?,-5.3%,.,10.7%,.
CC(C)OC(=O)CSc1n[nH]c(-c2cccnc2)n1,-1.7,-8.6%,-17.0%[46.1 µM],-6.6,-9.8%[38.3 µM],15.8µM*
C=CCn1c(SCC(=O)c2ccccc2)nnc1-c1cc2ccccc2o1,-3.4,?,?,?,7.6%[38.3 µM],14.1µM*
Cc1ccc(-c2csc(NC(=O)CSC3=NCCS3)n2)cc1,12.3,-11.5%,?,-24.8,13.4%,-16.7%
Clc1cccc(Cl)c1CNc1ccc(N2CCCC2)cc1,.,15.8µM*,-28.5%,.,28.8%,.
O=S(=O)(c1ccccc1)N1CCN(S(=O)(=O)c2ccccc2)C1,2.2,-9.6%,14.6%[46.1 µM],-15.2,-9.4%[38.3 µM],-7.3%
COCCNCC(=O)Nc1ccc(C)c(S(=O)(=O)N2CCCCC2)c1,.,-3.3%,4.1%,.,-0.5%,.
CC1(C)CNc2cc([N+](=O)[O-])ccc2S1,.,2.8%,-12.2%,.,1.0%,.
COc1cc2nc(N3CCN(C(=O)OCc4ccccc4)[C@H](C(=O)NC(C)(C)C)C3)nc(N)c2cc1OC,9.6,.,.,.,.,.
COc1ccc(NC(=O)Nc2ccc(F)cc2F)c(C)c1,-4.9,2.8%,-11.4%[46.1 µM],67.8,28.5%[38.3 µM],-11.7%
Cc1ccc(S(=O)(=O)NCC2CCC(C(=O)NCCCOC(C)C)CC2)cc1 (centres undefined),.,0.708µM*,-4.2%,?,-3.7%,-25.3%
O=C(O)c1ccccc1C(=O)Nc1ccccn1,3.1,1.3%,-18.0%[46.1 µM],-14.3,26.5%[38.3 µM],-1.5%
C=C(C)CNC(=S)N/N=C\c1ccc2c(c1)OCO2,6.5,5.2%,-1.4%[46.1 µM],-17.4,12.1%[38.3 µM],-6.8%
Cc1nn(-c2ccccc2)c(C)c1/C=N/n1c(-c2ccc(C(C)(C)C)cc2)n[nH]c1=S,-5.1,-8.2%,?,43.1,9.7%[38.3 µM],?
COc1ccc(-c2[nH]ncc2-c2cnn(-c3ccccc3)c2)c(O)c1,6.7,?,-21.9%[46.1 µM],15.0,1.4%[38.3 µM],-19.4%
Cc1cc(NC(=O)c2ccc(C)s2)n(-c2ccccc2)n1,-1.8,3.9%,-6.2%[46.1 µM],?,25.6%[38.3 µM],-10.6%
Cc1cccc(-n2c(C)cc(C(=S)N3CCOCC3)c2C)c1C,.,?,10.8%,.,6.7%,.
N#C/C(=N\Nc1ccc(S(=O)(=O)N2CCOCC2)cc1)C(N)=S,.,3.16µM*,42.7%,.,.,.
CN1CCN(C(=O)/C(C#N)=C/c2ccc(F)cc2)CC1,.,1.78µM*,-6.4%,.,?,.
COc1ccc(NC(=O)c2cccc(Oc3ccc([N+](=O)[O-])cc3Cl)c2)cc1,.,?,-4.3%,-2.3,0.4%,-4.4%
Cn1cnnc1SC1CCCCC1NS(=O)(=O)c1ccccc1 (centres undefined),-1.9,7.94µM*,2.0%[46.1 µM],?,-10.4%[38.3 µM],-3.3%
O=C(c1ccccc1)c1ccc2nc(N3CCN(c4ccc(F)cc4)CC3)c3nncn3c2c1,7.8,.,.,.,.,.
O=C(Nc1ccc(C(=O)N2CCOCC2)cc1)Nc1cccc(Cl)c1,.,22.1%,-1.9%,115.6,1.3%,28.2µM*
SMILES,IMPase inh,ALDH1A1 block,NPSR antag,PNC inhibitor,IMPase Li cell,HPGD inh
CCOc1ccc(S(=O)(=O)N2CCN(c3ccccc3)CC2)c2cccnc12,-4.4,28.2µM*,-21.0%[46.1 µM],?,14.1%[38.3 µM],-27.1%
O=C(C[n+]1ccc(C(=O)N/N=C/c2ccc(Br)cc2)cc1)c1ccccc1,-4.3,1.5%,-7.1%[46.1 µM],11.0,25.4%[38.3 µM],-18.6%
O=C(NCc1cccs1)C1CCN(C(=O)NCc2ccccc2)CC1,0.5,1.9%,-9.2%[46.1 µM],-0.2,7.0%,-3.9%
O=C(COC(=O)c1ccccc1SCC(=O)NC1CCS(=O)(=O)C1)NC1CCS(=O)(=O)C1 (centres undefined),.,8.2%,24.4%,.,2.5%,.
O=C(O)c1ccccc1S(=O)(=O)Cc1ccccc1,3.6,-1.0%,2.2%[46.1 µM],30.4,5.4%[38.3 µM],-6.6%
CCOC(=O)COc1cc(=O)n(CC)c2ccccc12,-6.9,-4.3%,-9.0%[46.1 µM],?,-2.8%[38.3 µM],-3.7%
O=C(NCCc1ccccc1)c1ccc(Cl)nc1,1.2,11.0%,3.8%[46.1 µM],-100.0*,9.4%,-14.4%
O=C(N/N=C/c1ccc(-c2ccccc2Cl)o1)c1ccccc1,.,?,-34.6%,.,-3.5%,.
CC(NC(=O)CNC(=S)N(Cc1ccccc1)Cc1cccnc1)c1ccccc1 (centres undefined),.,-10.3%,-11.2%,.,-3.7%,.
COC(=O)/C(C#N)=C1/SC=C(C)N1c1ccccc1,5.9,11.2µM*,0.1%[46.1 µM],?,21.1%[38.3 µM],-16.9%
C[C@H]1O[C@@H](n2cc(F)c(=O)[nH]c2=O)[C@H](O)[C@@H]1O,.,5.7%,10.9%[46.1 µM],.,44.5%,2.2%
S=c1nc(-c2cccc(Cl)c2)[nH][nH]1,.,?,-4.4%,.,-23.0%,.
O=C1CCCc2c1cc(-c1ccccc1)n2-c1ccc(O)cc1,.,-3.5%,2.7%,60.9,1.2%,-13.9%
COc1ccc(NC(=O)N(C2CCCCC2)C(C)c2cccnc2)c(OC)c1 (centres undefined),10.3,1.1%,-22.0%[46.1 µM],-84.9*,5.6%[38.3 µM],-3.7%
O=C(CSc1ccccc1)Nc1ccc(S(=O)(=O)NCC2CCCO2)cc1 (centres undefined),6.6,22.4µM*,-13.2%[46.1 µM],?,21.6%[38.3 µM],?
CC(C)(C)C(=O)NC1CCN(S(C)(=O)=O)CC1,4.0,13.4%,5.3%[46.1 µM],-100.0*,-3.5%,-9.2%
CS(=O)(=O)N1CCN(c2ccccc2NC(=S)NC(=O)c2ccccc2[N+](=O)[O-])CC1,.,0.708µM*,-20.6%,.,-0.9%,.
CCOCc1[nH]c(=S)[nH]c(=O)c1Cc1ccc(OC(C)C)cc1,.,12.6µM*,18.6%,.,-14.9%,.
Cc1[nH][nH]c(=O)c1C(c1c(C)[nH][nH]c1=O)c1cn(Cc2ccc(Cl)c(Cl)c2)c2ccccc12,.,3.55µM*,1.5%,-2.2,12.6%,-4.2%
CC(C)CNC(=O)CSc1nnc(-c2cccc(S(=O)(=O)N3CCCCC3)c2)o1,?,2.2%,-8.8%[46.1 µM],-127.5*,?,-22.4%
CC(c1ccccc1)N1C(=O)c2ccc(C(=O)NCc3ccco3)cc2C1=O (centres undefined),3.7,?,-13.0%,17.8,8.4%,-3.7%
O=C(CSc1ncccn1)NCc1cccs1,.,4.2%,13.5%,.,6.9%,.
O=C(/C=C/c1ccccc1Cl)NCc1ccco1,5.4,?,4.7%[46.1 µM],?,-0.2%[38.3 µM],14.1µM*
COc1ccc(CCNC(=O)C(=O)NCc2ccc(C)cc2)cc1OC,13.5,3.16µM*,11.7%[46.1 µM],?,3.4%,-11.1%
O=C1CCc2nc3ccccc3c(=O)n2N1,11.3,?,-3.8%[46.1 µM],12.4,25.8%[38.3 µM],-14.9%

# Screening data: PubChem, National Center for Advancing Translational Sciences (NCATS)
